Test [1] addresses Aldehyde dehydrogenase, mitochondrial (Homo sapiens) (UniProt P05091). Description: qHTS for Inhibitors of the Aldehyde Dehydrogenase Family (ALDH2) Validation screens (AID 2061302; active means well fitted inhibition curve with a large enough effect; title and protocol of this record describe different tests;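 further: plate controls were DMSO vehicle for no effect and maximal DPI positive control response for full effect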).
The target of test [2] is Cellular tumor antigen p53 (Homo sapiens) (UniProt P04637). The test is described as follows: Primary qHTS for small molecule compounds that upregulate eGFP-tagged delta133p53alpha (in C-terminal) cells. (AID 2060324).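 Further: 0% = DMSO wells and 100% = 57.5 µM 5-azacytidine.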 An outline of the steps: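 Concentration-response screen: compounds titrated onto pre-induced NCI-H358 D133p53a-eGFP cells, incubated one day, fixed with 3.5% PFA. Per-cell GFP peak intensity was gated, then normalized against intraplate controls.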

The target of test [3] is Retinaldehyde dehydrogenase 3 (Homo sapiens) (UniProt P47895). Description: qHTS for Inhibitors of the Aldehyde Dehydrogenase Family (ALDH1A3) Validation screen (AID 2061312). Further: on the % scale 0 is the no-effect control and ±100 the full control effect; nearly all actives have a fitted effect of over 45% in size. Background: qHTS replaces the single test concentration by a dilution series.
The nature of test [4]: qHTS for Inhibitors of the Aldehyde Dehydrogenase Family (ALDH1A2, ALDH1A3, ALDH2, ALDH3A1) (AID 2061307). Further: nearly all actives have a fitted effect of over 50% in size. On activity change, negative = inhibition: on the % scale 0 is the no-effect control and ±100 the full control effect.
Test [5] deals with Retinaldehyde dehydrogenase 3 (Homo sapiens) (UniProt P47895). The test is described as follows: qHTS for Inhibitors of the Aldehyde Dehydrogenase Family (ALDH1A3) Confirmatory screens (AID 2061311). Further: nearly all actives have a fitted effect of over 60% in size. Further: potency means the concentration at half of the fitted maximal effect. On activity change, negative = inhibition: on the % scale 0 is the no-effect control and ±100 the full control effect.
Test [6] can be described thus: BET inhibitor-based combinations targeting novel dependencies in MECOM-rearranged (r) AML: SET-2 cell line (AID 2202231).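 Further: plate controls were DMSO treated cells for no effect and wells without cells for full effect; nearly all actives have a fitted effect of over 35% in size.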 The conditions noted are these: SET-2 AML cells viability, CellTiter-Glo luminescence, 48 h; viability: active compounds read low, series mostly up to about 46 µM. An outline of the steps: (§1)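 Readout: CellTiter-Glo luminescence. Exposure: 48 h, 11 concentrations, 500 cells/well. Metric: AUC and within-line Z-AUC after DMSO/empty-well normalization.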
For orientation: ATP-based viability assays read luminescence as a measure of living cells.

Test [7] is described as follows: BET inhibitor-based combinations targeting novel dependencies in MECOM-rearranged (r) AML: OCI-AML3 cell line (AID 2202232).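 Further: series mostly up to about 46 µM; plate controls were DMSO vehicle wells for no effect and wells without cells for full effect; nearly all actives have a fitted effect of over 35% in size.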 The conditions noted are these: Potency: OCI-AML3 viability. The method, boiled down:
as §1

Test [8] can be described thus: BET inhibitor-based combinations targeting novel dependencies in MECOM-rearranged (r) AML: HNT-34 cell line (AID 2202234).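 Further: plate controls were vehicle wells for no effect and cell-free wells for full effect; nearly all actives have a fitted effect of over 35% in size.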 The method, boiled down:
(§2)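 Seeding density was 500 cells/well, and drug exposure lasted 48 hr under standard culture conditions. Read-out used CellTiter-Glo reagent with a 15 min room-temperature incubation before luminescence measurement; AUC and Z-AUC summarize the normalized responses.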

Test [9] can be described thus: BET inhibitor-based combinations targeting novel dependencies in MECOM-rearranged (r) AML: UCSD-AML1 cell line (AID 2202235).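 Further: series mostly up to about 46 µM; plate controls were DMSO vehicle wells for no effect and blank wells for full effect; nearly all actives have a fitted effect of over 40% in size.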 An outline of the steps: as §2
Test [10] can be described thus: BET inhibitor-based combinations targeting novel dependencies in MECOM-rearranged (r) AML: AML-191 cell line (AID 2202236; further: nearly all actives have a fitted effect of over 35% in size; further: potency means the concentration at half of the fitted maximal effect). An outline of the steps: as §1
Test [11] can be described thus: BET inhibitor-based combinations targeting novel dependencies in MECOM-rearranged (r) AML: AML-194 cell line (AID 2202237;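 further: plate controls were vehicle wells for no effect and wells without cells for full effect; nearly all actives have a fitted effect of over 40% in size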). An outline of the steps:
as §1

Test [12] concerns the target Cellular tumor antigen p53 (Homo sapiens) (UniProt P04637). The test is described as follows: Primary qHTS for small molecule compounds that upregulate eGFP-tagged delta133p53alpha (in N-terminal) cells. (AID 2060322).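 Further: cells pre-induced with doxycycline then dosed without doxycycline; series mostly up to about 56 µM; 0% = DMSO vehicle and 100% = reference activator; nearly all actives have a fitted effect of over 75% in size.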 The conditions noted are these: NCI-H358 eGFP-delta133p53alpha fluorescence, 24 h; activation: active compounds read high. An outline of the steps: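 NCI-H358 cells pre-induced 24 h with 10 ng/ml doxycycline for eGFP-delta133p53alpha, plated dox-free and exposed 24 h at 37C to titrated compounds. Fixed, Hoechst-stained; gated GFP peak intensity by laser scanning cytometry, normalized to DMSO (0%) and 57.5 uM 5-azacytidine (100%).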

Test [13] in a line: BET inhibitor-based combinations targeting novel dependencies in MECOM-rearranged (r) AML: MV-4-11 cell line (AID 2202233). Further: nearly all actives have a fitted effect of over 45% in size. Further: potency means the concentration at half of the fitted maximal effect. The method, boiled down: as §2
Test [14] has as its target Aldehyde dehydrogenase, mitochondrial (Homo sapiens) (UniProt P05091). The test is described as follows: qHTS for Inhibitors of the Aldehyde Dehydrogenase Family (ALDH2) Primary screen (AID 2061308).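 Further: plate controls were vehicle for no effect and reference inhibitor for full effect; nearly all actives have a fitted effect of over 55% in size.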
For test [15], the target named is Retinaldehyde dehydrogenase 3 (Homo sapiens) (UniProt P47895). The test is described as follows: qHTS for Inhibitors of the Aldehyde Dehydrogenase Family (ALDH1A3) Primary screen (AID 2061315).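 Further: plate controls were DMSO vehicle for no effect and reference inhibitor for full effect.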
For test [16], the target named is Aldehyde dehydrogenase, mitochondrial (Homo sapiens) (UniProt P05091). The test is described as follows: qHTS for Inhibitors of the Aldehyde Dehydrogenase Family (ALDH2) Confirmatory screens (AID 2061303; active means well fitted inhibition curve with a large enough effect; title and protocol of this record describe different tests; further: nearly all actives have a fitted effect of over 45% in size; further: potency means the concentration at half of the fitted maximal effect; on activity change, negative = inhibition: on the % scale 0 is the no-effect control and ±100 the full control effect).
The target in test [17] is Retinal dehydrogenase 2 (Homo sapiens) (UniProt O94788). Description: qHTS for Inhibitors of the Aldehyde Dehydrogenase Family (ALDH1A2) Confirmation screens (AID 2061314). Further: nearly all actives have a fitted effect of over 65% in size. Further: potency means the concentration at half of the fitted maximal effect.
Test [18] has as its target Aldehyde dehydrogenase 1A1 (Homo sapiens) (UniProt P00352). The test is described as follows: qHTS for Inhibitors of the Aldehyde Dehydrogenase Family (ALDH1A1) Confirmatory screens (AID 2061316). Further: nearly all actives have a fitted effect of over 65% in size. Further: potency means the concentration at half of the fitted maximal effect. On activity change, negative = inhibition: on the % scale 0 is the no-effect control and ±100 the full control effect.

SMILES strings stand for the structures. Inconclusive results are not listed. Values without a mark were called inactive. Activity calls are given as the source filed them. Unless noted, the call rests on the fitted dose curve; in most records, active means well fitted curve in the direction sought with a large enough effect; inconclusive means small, poorly fitted or top-dose-only effect, or another doubt; inactive means no such curve, though single readings can be large; an effect the other way counts as inactive or inconclusive.

Sequence of Cellular tumor antigen p53 (Homo sapiens) (P04637 whole entry, looked up): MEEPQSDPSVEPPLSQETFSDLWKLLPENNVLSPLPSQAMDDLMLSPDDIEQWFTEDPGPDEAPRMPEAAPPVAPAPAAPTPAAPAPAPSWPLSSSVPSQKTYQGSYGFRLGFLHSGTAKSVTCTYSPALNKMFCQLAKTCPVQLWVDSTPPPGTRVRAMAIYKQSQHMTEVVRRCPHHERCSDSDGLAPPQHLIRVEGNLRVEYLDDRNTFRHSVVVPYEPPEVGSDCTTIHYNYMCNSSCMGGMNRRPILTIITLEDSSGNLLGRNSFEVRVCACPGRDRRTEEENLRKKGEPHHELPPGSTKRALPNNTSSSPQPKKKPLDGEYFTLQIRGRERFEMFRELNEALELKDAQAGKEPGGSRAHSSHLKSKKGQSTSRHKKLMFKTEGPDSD

`Cc1ncsc1CCCl`: the Potency entry in test [1] was “inactive”.

On to `N[C@@H](Cn1oc(=O)[nH]c1=O)C(=O)O`, for which the Potency result in test [2], in test [1] and in [3] was “inactive” throughout.

On to `O=[N+]([O-])c1cc(O)c(O)c([N+](=O)[O-])c1`, for which the Potency entry in [2] and in test [4] was “inactive” each time. For the same compound, the Potency in [5] was 10.1 µM (active).

For the compound `C[N+](C)(C)CC(=O)O`, the Potency result in test [1] was “inactive”.

As usually defined, the viability is a read-out of living cells in per cent, often relative to untreated cells. With `NN=C(N)N`, the Potency result in test [2], in [1], in test [3], in test [7], in test [8] and in test [9] was “inactive” each time. Further, the Potency result in test [10] and in test [11] was “inactive” each time. The viability in [6] was 108%.

For `CC(Cc1ccc(OCC(=O)O)cc1)NCC(O)c1cccc(Cl)c1` (stereo not drawn), the Potency entry in test [2], in [1] and in [3] was “inactive” each time.

`COc1ccc(C(CN(C)C)C2(O)CCCCC2)cc1` (stereo not drawn): the Potency result in test [2], in test [1] and in [3] was “inactive” each time.

`C#C[C@]1(O)C=C[C@H]2[C@@H]3CCC4=CC(=O)CC[C@@H]4[C@H]3CC[C@@]21CC`: in test [12], the activation is 10.7%. The Potency in test [13] is 18.6 µM (active). The Potency entry in test [9], in test [10] and in [11] was “inactive” in each case.

For the compound `C=C(C)[C@H]1CN[C@H](C(=O)O)[C@H]1CC(=O)O`, the Potency entry in test [1] and in [3] was “inactive” throughout.

`CCCCCC[C@H]1C(=O)O[C@H](C)[C@H](NC(=O)c2cccc(NC=O)c2O)C(=O)O[C@@H](C)[C@@H]1OC(=O)CC(C)C`: in test [12], the activation is -21.7%. Also, the Potency is 1.32 µM (active) in test [13] and 0.263 µM (active) in [10].

As to `C=C1C[C@@H]2[C@H](CC[C@]3(C)C(=O)CC[C@@H]23)[C@@]2(C)C=CC(=O)C=C12`, the activation in test [12] was -17.6%. Moreover, the Potency in [13] is 18.6 µM (active).

As to `CCC1(C2=NCCN2)Cc2ccccc2O1` (stereo not drawn), the Potency result in [1] and in test [3] was “inactive” each time.

Regarding `c1ccc2cc(CC3=NCCN3)ccc2c1`, the Potency entry in test [2], in test [1] and in test [3] was “inactive” in each case.

Turning to `Nc1ccncc1`, the Potency entry in test [2], in [1] and in test [3] was “inactive” throughout.

Take `COC(=O)C1=CCCN(C)C1`: the Potency result in test [1] and in test [3] was “inactive” each time.

With `O=C1/C(=C/c2ccccc2)C[C@@]2(O)[C@H]3Cc4ccc(O)c5c4[C@@]2(CCN3CC2CC2)[C@H]1O5`, the Potency entry in [1] and in test [3] was “inactive” in each case.

Consider `CNCCc1ccc(O)c(O)c1`, for which the Potency entry in [1] was “inactive”.

For the compound `CC(CCc1ccccc1)NC(C)C(O)c1ccc(O)cc1` (stereo not drawn), the Potency result in [2], in [1] and in test [3] was “inactive” throughout.

For the compound `CNc1ccc2oc(C[C@H]3O[C@@]4(CC[C@H]3C)O[C@H]([C@H](C)C(=O)c3ccc[nH]3)[C@H](C)C[C@H]4C)nc2c1C(=O)O`, the Potency result in test [1] and in test [3] was “inactive” each time.

`CCCCCCCCCCCCCC(=O)O[C@@H]1[C@@H](C)[C@@]2(O)[C@@H](C=C(CO)C[C@@]3(O)C(=O)C(C)=C[C@@H]23)C2C(C)(C)[C@@]21OC(C)=O` (stereo partly drawn): the Potency result in test [2], in test [1] and in [3] was “inactive” in each case.

In the case of `NC(N)=Nc1ccc2[nH]c3c(c2c1)C[C@@]1(O)[C@H]2Cc4ccc(O)c5c4[C@@]1(CCN2CC1CC1)[C@H]3O5`, the Potency entry in [1] was “inactive”.

For the compound `CC(NC(C)(C)C)C(=O)c1cccc(Cl)c1` (stereo not drawn), the Potency result in test [2], in test [1], in test [14], in [3], in [15] and in [7] was “inactive” each time. Besides, the Potency entry in test [13], in [8] and in [11] was “inactive” in each case.

`COc1ccc(CNC(=O)/C=C/c2ccc3[nH]cc(CCN(C)C)c3c2)cc1`: the Potency result in test [2], in test [1] and in [3] was “inactive” throughout.

Take `C=CCN1CCC23c4c5ccc(O)c4O[C@H]2C(=O)CC[C@@]3(O)C1C5` (stereo partly drawn): the Potency result in [1] and in [3] was “inactive” throughout.

Turning to `CCCN1CCC[C@@H](c2cccc(O)c2)C1`, the Potency entry in test [2], in test [1] and in [3] was “inactive” in each case.

Regarding `CC(Cc1ccc(O)cc1)NCC(O)c1cc(O)cc(O)c1` (stereo not drawn), the Potency result in test [1] and in test [3] was “inactive” in each case.

In the case of `CC(C)N(CCC(C(N)=O)(c1ccccc1)c1ccccn1)C(C)C` (stereo not drawn), the Potency entry in [1], in test [14], in [3] and in [15] was “inactive” throughout.

Take `Cc1cccc(C)c1NC1=NCCCS1`: the Potency result in test [1] and in test [3] was “inactive” throughout.

On to `N[C@@]1(c2ccccc2Cl)CCC=CC1=O`, for which the Potency entry in [4] is “inactive”.

In the case of `N#C/C(=C\c1ccc(O)c(O)c1)C(N)=S`, the Potency was 8.96 µM (active) in [16]; 3.18 µM (active) in test [4]; 1.01 µM (active) in test [5]; 5.65 µM (active) in test [17]; 1.42 µM (active) in test [18].

Regarding `O=C(CNC12CC3CC(CC(C3)C1)C2)c1ccc(Cl)cc1`, in test [4], the Potency result was “inactive”.

As for `COc1ccc2c(c1)c(CCN(C)C)cn2S(=O)(=O)c1ccccc1`, the Potency entry in test [16], in test [4], in test [14], in [5], in test [3] and in test [17] was “inactive” throughout. In addition, the Potency result in test [15] was “inactive”.

Turning to `NC(N)=Nc1ccc2[nH]c3c(c2c1)C[C@@]1(O)C2Cc4ccc(O)c5c4[C@@]1(CCN2CC1CC1)[C@H]3O5`, the Potency entry in [4] is “inactive”.

On to `NCC(CC(=O)O)c1ccc(Cl)cc1` (stereo not drawn), for which the Potency result in test [1] and in [3] was “inactive” throughout.

On to `CCCn1c(C)c(C(=O)c2ccc3ccccc3c2)c2ccccc21`, for which the Potency result in [4], in [5], in test [17] and in test [18] was “inactive” in each case.

Turning to `CCOc1ccc(CCNC(=O)c2cc3cccnc3n2Cc2cccc(C)n2)cc1OCC`, the Potency result in test [16], in test [14] and in [15] was “inactive” throughout. In [5], the activity change, negative = inhibition is -11.9% [at 0.022 µM].

For `Oc1ccc(C2=CCNCC2)cc1O`, in [4], the Potency result was “inactive”.

As to `COc1cc(O)c2c(c1)CCC[C@@H](O)[C@H](O)C(=O)/C=C\C[C@H](C)OC2=O`, the Potency entry in test [16], in [14], in [5], in test [17] and in test [15] was “inactive” in each case.

(Values after PubChem BioAssay (NCATS).)
